Data taken from the supplement of paper PMC6555819.

Assays:
Assay in all cases: PBM binding z-score (relative to random genomic background probes); higher = stronger binding; sequences stand for … in GC…GCGATTGACAGCGTAGAATGAAGG
[1] = system: RARb homodimer (NR concentration 270 nM)
In short: (§1)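 Regression normalization was applied to scanned fluorescence from custom Agilent 4×180K protein-binding microarrays. Before scanning, arrays were incubated 1 h with ligand-free nuclear receptor dimers, and binding was detected with antibodies against each partner (one per run). Binding z-scores use the random background probes as reference.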

[2] = system: RARg:RXRa (NR concentration 270 nM, RXRa partner concentration 90 nM)
In short: as §1

[3] = system: RARg homodimer (NR concentration 270 nM)
In short: as §1

[4] = system: RXRa DBDmut IVT, anti-RXR (DBD mutation: RXRa K156A/R161A, NR concentration 90 nM)
In short: as §1

[5] = system: RXRa homodimer (NR concentration 180 nM)
In short: as §1

[6] = system: THRa:RXRa (NR concentration 90 nM, RXRa partner concentration 90 nM)
In short: as §1

[7] = system: THRa homodimer (NR concentration 90 nM)
In short: as §1

[8] = system: VDR homodimer (NR concentration 270 nM)
In short: as §1

TCATATAGGTACATGCTAGGTGAAAGTCCGATCT
PBM binding z-score [1]: 0.598 | PBM binding z-score [2]: 0.521 | PBM binding z-score [3]: 0.462 | PBM binding z-score [4]: 2.05 | PBM binding z-score [5]: 0.745 | PBM binding z-score [6]: 2.02 | PBM binding z-score [7]: 0.723 | PBM binding z-score [8]: 0.987

ACTTACGGGTCAACAAGGTTATAGCACGCGTATA
PBM binding z-score [1]: 3.84 | PBM binding z-score [2]: 5.44 | PBM binding z-score [3]: 5.07 | PBM binding z-score [4]: 2.33 | PBM binding z-score [5]: 5.87 | PBM binding z-score [6]: 4.04 | PBM binding z-score [7]: 1.05 | PBM binding z-score [8]: 2.78

TCTCGGAGGACACGAAGGGCAGAGCTTTCCAGAG
PBM binding z-score [1]: 1.42 | PBM binding z-score [2]: 0.796 | PBM binding z-score [3]: 1.71 | PBM binding z-score [4]: 0.216 | PBM binding z-score [5]: -0.0528 | PBM binding z-score [6]: 1.33 | PBM binding z-score [7]: 0.123 | PBM binding z-score [8]: -0.0061

CTAGAAAGGTCGTGCTCAGGTGAGTATACCAAAC
PBM binding z-score [1]: 2.93 | PBM binding z-score [2]: 4.96 | PBM binding z-score [3]: 3.62 | PBM binding z-score [4]: 2.16 | PBM binding z-score [5]: 4.44 | PBM binding z-score [6]: 4.02 | PBM binding z-score [7]: 0.909 | PBM binding z-score [8]: 0.842

ATCTCTAGGTAACAAGTTCAGTGATAGAGAGGAC
PBM binding z-score [1]: 1.92 | PBM binding z-score [2]: 1.05 | PBM binding z-score [3]: 1.57 | PBM binding z-score [4]: 1.06 | PBM binding z-score [5]: 0.757 | PBM binding z-score [6]: 1.38 | PBM binding z-score [7]: 0.931 | PBM binding z-score [8]: 2.93

TCATATACGTAAATGCTAGGTGAAAGTCCGATCT
PBM binding z-score [1]: 0.562 | PBM binding z-score [2]: 0.251 | PBM binding z-score [3]: 0.209 | PBM binding z-score [4]: 1.77 | PBM binding z-score [5]: 0.598 | PBM binding z-score [6]: 0.97 | PBM binding z-score [7]: 0.696 | PBM binding z-score [8]: 0.147

GATACAAGGTCAAGGCCAGAGTACGCGTATTGAT
PBM binding z-score [1]: 4.63 | PBM binding z-score [2]: 5.82 | PBM binding z-score [3]: 6.11 | PBM binding z-score [4]: 2.63 | PBM binding z-score [5]: 5.5 | PBM binding z-score [6]: 3.88 | PBM binding z-score [7]: 2.35 | PBM binding z-score [8]: 2.41

ATAGAAAGGTCGAGGTGAGTATAGAGAAAGGGAA
PBM binding z-score [1]: 2.6 | PBM binding z-score [2]: 4.22 | PBM binding z-score [3]: 4.22 | PBM binding z-score [4]: 0.887 | PBM binding z-score [5]: 4.17 | PBM binding z-score [6]: 2.93 | PBM binding z-score [7]: 0.985 | PBM binding z-score [8]: 0.537

TTACCAAGGTGAGCTGAGCTCGTTGATCCAACTC
PBM binding z-score [1]: -0.157 | PBM binding z-score [2]: -0.164 | PBM binding z-score [3]: -0.277 | PBM binding z-score [4]: -0.78 | PBM binding z-score [5]: 0.0974 | PBM binding z-score [6]: 1 | PBM binding z-score [7]: -0.222 | PBM binding z-score [8]: -0.959

ATATGTAGGTTAAGGGTCACTCAGGTTGGTTCGC
PBM binding z-score [1]: 4.35 | PBM binding z-score [2]: 4.99 | PBM binding z-score [3]: 4 | PBM binding z-score [4]: 1.82 | PBM binding z-score [5]: 6.33 | PBM binding z-score [6]: 3.59 | PBM binding z-score [7]: 2.01 | PBM binding z-score [8]: 3.47

TAGCCTAGGTCATGGGCCAGTATCCCACGCGAAC
PBM binding z-score [1]: 2.76 | PBM binding z-score [2]: 4 | PBM binding z-score [3]: 4.2 | PBM binding z-score [4]: -0.01 | PBM binding z-score [5]: 3.19 | PBM binding z-score [6]: 3.18 | PBM binding z-score [7]: 1.65 | PBM binding z-score [8]: 0.301

TGAATGAGGTTAAAGAACAGGGAACGTGGCGTCG
PBM binding z-score [1]: 0.64 | PBM binding z-score [2]: 1.86 | PBM binding z-score [3]: 1.5 | PBM binding z-score [4]: 1.33 | PBM binding z-score [5]: 2.68 | PBM binding z-score [6]: 2.03 | PBM binding z-score [7]: 0.34 | PBM binding z-score [8]: 0.66

GCGACTGGGGCATCAGCAGTTTACCATAACTTAA
PBM binding z-score [1]: 0.541 | PBM binding z-score [2]: 0.124 | PBM binding z-score [3]: 0.341 | PBM binding z-score [4]: 0.507 | PBM binding z-score [5]: 0.0851 | PBM binding z-score [6]: 0.0532 | PBM binding z-score [7]: -0.343 | PBM binding z-score [8]: 0.258

CCTACTGGGCCAAGGCCATTGATCAGTCAAAGCA
PBM binding z-score [1]: 0.497 | PBM binding z-score [2]: -0.179 | PBM binding z-score [3]: -0.0334 | PBM binding z-score [4]: -1.15 | PBM binding z-score [5]: -0.715 | PBM binding z-score [6]: 0.101 | PBM binding z-score [7]: -0.288 | PBM binding z-score [8]: -0.406

CGAACTAGGTCATCTAGGACAGTGAATACATTGA
PBM binding z-score [1]: 2.74 | PBM binding z-score [2]: 4.13 | PBM binding z-score [3]: 4.96 | PBM binding z-score [4]: 2.2 | PBM binding z-score [5]: 2.99 | PBM binding z-score [6]: 3.3 | PBM binding z-score [7]: 1.49 | PBM binding z-score [8]: 1.48

CCTTACGGGGCACTCCAGGTTATAGCATCGGAGT
PBM binding z-score [1]: 0.528 | PBM binding z-score [2]: 0.714 | PBM binding z-score [3]: 0.823 | PBM binding z-score [4]: -0.513 | PBM binding z-score [5]: 0.523 | PBM binding z-score [6]: 3.58 | PBM binding z-score [7]: -0.229 | PBM binding z-score [8]: 0.0884

TCTTGTAGACCAATAGAGGTTAAGAAAGTGCGCT
PBM binding z-score [1]: 1.42 | PBM binding z-score [2]: 0.922 | PBM binding z-score [3]: 0.638 | PBM binding z-score [4]: 0.754 | PBM binding z-score [5]: 1.37 | PBM binding z-score [6]: 1.66 | PBM binding z-score [7]: -0.31 | PBM binding z-score [8]: 0.345

TCTTGTAGATCAGCAGGTTAAGGAAGCTGGCCAA
PBM binding z-score [1]: 0.142 | PBM binding z-score [2]: 0.132 | PBM binding z-score [3]: -0.17 | PBM binding z-score [4]: 0.474 | PBM binding z-score [5]: 0.329 | PBM binding z-score [6]: 0.266 | PBM binding z-score [7]: -0.666 | PBM binding z-score [8]: -0.598

CCGACTGAGGCAAAGGTTACCATACTCAGTACGA
PBM binding z-score [1]: 1.76 | PBM binding z-score [2]: 1.73 | PBM binding z-score [3]: 1.29 | PBM binding z-score [4]: 0.393 | PBM binding z-score [5]: 2.61 | PBM binding z-score [6]: 1.54 | PBM binding z-score [7]: 0.023 | PBM binding z-score [8]: -0.216

ACAGACAGGTGAGTGAAGGTAACTCGGCTGGACG
PBM binding z-score [1]: 0.0831 | PBM binding z-score [2]: 0.0852 | PBM binding z-score [3]: 0.044 | PBM binding z-score [4]: -0.351 | PBM binding z-score [5]: 0.256 | PBM binding z-score [6]: 1.38 | PBM binding z-score [7]: -0.708 | PBM binding z-score [8]: -0.648

ACTAGTTGGTCAGCTGAGATCACACACAATTCGG
PBM binding z-score [1]: 0.406 | PBM binding z-score [2]: 0.638 | PBM binding z-score [3]: 0.88 | PBM binding z-score [4]: 0.396 | PBM binding z-score [5]: 0.449 | PBM binding z-score [6]: 0.991 | PBM binding z-score [7]: -0.107 | PBM binding z-score [8]: -0.0701

GCGACTGGGGCAAAGCAGGTTACCACAAGGTTGG
PBM binding z-score [1]: 1.08 | PBM binding z-score [2]: 0.456 | PBM binding z-score [3]: 0.439 | PBM binding z-score [4]: -0.219 | PBM binding z-score [5]: 0.39 | PBM binding z-score [6]: 3.04 | PBM binding z-score [7]: -0.328 | PBM binding z-score [8]: -0.626

GCTGCTAGGTCAGGTTGATCAGCTAACGGGTACG
PBM binding z-score [1]: 2.24 | PBM binding z-score [2]: 2.65 | PBM binding z-score [3]: 3.71 | PBM binding z-score [4]: 0.558 | PBM binding z-score [5]: 1.14 | PBM binding z-score [6]: 1.73 | PBM binding z-score [7]: 0.499 | PBM binding z-score [8]: 0.442

CCGACTGGGGCAGAAGGTTACCATAAGCCAGCCC
PBM binding z-score [1]: 1.53 | PBM binding z-score [2]: 1.14 | PBM binding z-score [3]: 0.806 | PBM binding z-score [4]: -0.593 | PBM binding z-score [5]: 1.04 | PBM binding z-score [6]: 0.31 | PBM binding z-score [7]: -0.571 | PBM binding z-score [8]: 0.083

CATACAGGGTCAGCTAGGCCAGAGAAGGGACGGC
PBM binding z-score [1]: 3.35 | PBM binding z-score [2]: 4.63 | PBM binding z-score [3]: 5.1 | PBM binding z-score [4]: 1.74 | PBM binding z-score [5]: 4.46 | PBM binding z-score [6]: 2.99 | PBM binding z-score [7]: 0.568 | PBM binding z-score [8]: 1.67

TCATATAGGTAAACGGTGAAAGTCGGTGTGGTAA
PBM binding z-score [1]: 0.301 | PBM binding z-score [2]: 0.178 | PBM binding z-score [3]: -0.128 | PBM binding z-score [4]: 1.47 | PBM binding z-score [5]: 0.601 | PBM binding z-score [6]: 0.081 | PBM binding z-score [7]: 0.00294 | PBM binding z-score [8]: -0.132

CTCGAAAGGTCGGTTGAAGTGAGTATACGGATAA
PBM binding z-score [1]: 1.72 | PBM binding z-score [2]: 2.38 | PBM binding z-score [3]: 2.65 | PBM binding z-score [4]: 0.742 | PBM binding z-score [5]: 1.98 | PBM binding z-score [6]: 1.42 | PBM binding z-score [7]: 0.13 | PBM binding z-score [8]: 0.557

GCGACTTGGGCATCAGCAGGTTACCATAACTTAA
PBM binding z-score [1]: -0.0318 | PBM binding z-score [2]: -0.252 | PBM binding z-score [3]: -0.319 | PBM binding z-score [4]: -0.131 | PBM binding z-score [5]: -0.00546 | PBM binding z-score [6]: 0.236 | PBM binding z-score [7]: 0.128 | PBM binding z-score [8]: -0.321

AGTATGAGGTTACCAAAGATCAGGGAAACGCTTG
PBM binding z-score [1]: 1.09 | PBM binding z-score [2]: 2.17 | PBM binding z-score [3]: 1.83 | PBM binding z-score [4]: 0.98 | PBM binding z-score [5]: 2.63 | PBM binding z-score [6]: 2.87 | PBM binding z-score [7]: 0.98 | PBM binding z-score [8]: 0.48
